Gal4-VP16 FLuc: VP16 counterscreen qHTS for inhibitors of ROR gamma transcriptional activity; Drosophila S2 Gal4-VP16 UAS-luciferase, luminescence, 20 h; Potency, µM (highest dose often 53.6 µM), for the others: top-dose activity, negative = inhibition, usual class: inhibitors; 310,000 tested, 3.5% active; AID 2546, 2010;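 further: Gal4-VP16 expression switched on by copper sulfate through the metallothionein promoter; potency means the concentration at half of the fitted maximal effect; on the % scale 0 is the no-effect control and ±100 the full control effect; nearly all actives have a fitted effect of over 50% in size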
CtBP-E1A blk: qHTS Assay for Inhibitors of the CtBP/E1A Interaction; AlphaScreen GST-E1A/His-CtBP binding, 1536-well; active compounds read low; activity change, % (concentration not given with the values); CtBP / adenovirus E1A interaction (AlphaScreen); 340,000 tested, 0.49% active; AID 651724, 2012; in the data active means activity change below about -65%; inconclusive means mostly about -30% to -63%; further: on the % scale 0 is the no-effect control and ±100 the full control effect
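Steps: dispense buffer (Tris pH 8.0, NaCl 300 mM, TCEP 1 mM, BSA, Tween 20); add 5X protein mix (GST-E1A, His-CtBP, 125 nM each); pin 23 nL compound; 2 h at 37 °C, dark; add 5X beads (50 ug/mL); 1 h; read.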
Six1-Eya2 inh: qHTS Assay for Inhibitors of the Six1/Eya2 Interaction | Homeobox protein SIX1 (Homo sapiens) + Protein phosphatase EYA2 (Homo sapiens), … | AlphaScreen GST-Six1/His-Eya2 binding, biochemical; active compounds read low | activity change, % (no concentration beside the values) | 360,000 tested, 0.56% active | AID 651725, 2012; in the data active means activity change below about -65%; inconclusive means mostly about -30% to -63%; further: on the % scale 0 is the no-effect control and ±100 the full control effect
Target sequence (O00167 whole entry, looked up): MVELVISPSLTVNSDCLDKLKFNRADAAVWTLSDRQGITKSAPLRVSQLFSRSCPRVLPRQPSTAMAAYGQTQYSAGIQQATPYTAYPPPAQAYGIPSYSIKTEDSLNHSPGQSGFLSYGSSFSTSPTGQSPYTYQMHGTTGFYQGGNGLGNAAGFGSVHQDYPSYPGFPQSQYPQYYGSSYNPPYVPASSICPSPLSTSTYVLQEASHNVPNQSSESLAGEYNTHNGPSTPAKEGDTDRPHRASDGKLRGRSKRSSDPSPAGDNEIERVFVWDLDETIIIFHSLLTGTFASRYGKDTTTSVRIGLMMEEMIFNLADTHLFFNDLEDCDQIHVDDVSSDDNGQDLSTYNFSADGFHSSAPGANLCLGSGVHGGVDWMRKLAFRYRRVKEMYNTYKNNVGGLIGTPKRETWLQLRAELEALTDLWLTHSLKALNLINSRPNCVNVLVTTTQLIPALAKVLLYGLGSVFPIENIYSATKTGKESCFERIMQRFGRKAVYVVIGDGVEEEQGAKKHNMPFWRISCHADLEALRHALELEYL
Target sequence (Q15475 whole entry, looked up): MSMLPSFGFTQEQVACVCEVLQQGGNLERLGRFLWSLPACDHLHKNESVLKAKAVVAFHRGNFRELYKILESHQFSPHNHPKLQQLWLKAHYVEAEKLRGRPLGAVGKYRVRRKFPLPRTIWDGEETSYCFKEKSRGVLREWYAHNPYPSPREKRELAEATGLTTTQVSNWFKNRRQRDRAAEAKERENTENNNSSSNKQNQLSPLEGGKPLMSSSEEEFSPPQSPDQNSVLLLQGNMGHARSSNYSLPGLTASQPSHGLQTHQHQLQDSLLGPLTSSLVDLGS
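GST-Six1 + His-Eya2 (5X stock: 250/500 nM); Tris pH 8.0, 300 mM NaCl, 0.05% BSA, 0.02% Tween 20; GSH donor/Ni acceptor beads; 1 h 37 °C dark; AlphaScreen readout.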
RORg inh: qHTS for inhibitors of ROR gamma transcriptional activity; Nuclear receptor ROR-gamma (Mus musculus), P51450; Drosophila S2 Gal4-RORgamma UAS-luciferase reporter, 20 h; Potency, µM (titrated, usually from 53.6 µM), for inactives: at the top dose activity change, negative = inhibition, most hits filed as inhibitors; 310,000 tested, 5.4% active; further: potency means the concentration at half of the fitted maximal effect; on the % scale 0 is the no-effect control and ±100 the full control effect; nearly all actives have a fitted effect of over 60% in size
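Drosophila Schneider cells stably carrying a metallothionein-driven Gal4 DBD–ROR gamma fusion and a UAS-Photinus luciferase reporter were exposed to compound for 1 hr, then induced with copper sulfate (700 uM final) for 20 hr at ambient temperature before luminescence reading.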
p53 reactivator: qHTS assay for re-activators of p53 using a Luc reporter | H1299 p53-A138V BP100-luciferase reporter, luminescence, 24 h | Potency, µM (highest dose often 92.2 µM), inactives show at the highest dose activity change, positive = activation, usual class: activators | 320,000 tested, 0.063% active; further: potency means the concentration at half of the fitted maximal effect; % of control where 0% means no effect; nearly all actives have a fitted effect of over 45% in size
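p53-null H1299 cells stably carrying temperature-sensitive p53-A138V and a BP100-luciferase reporter were pinned with compounds (4-point, 1:5 series) and held 24 hrs at 37 deg C. Luminescence was read 10 min after detection reagent.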
* hit, by the source's call; [ ] = remark or other dose. Most compounds without a hit are left out; they make up all but 5.4% or so of the library. Unless noted, the call rests on the fitted dose curve; in most records, active means well fitted curve in the direction sought with a large enough effect; inconclusive means small, poorly fitted or top-dose-only effect, or another doubt; inactive means no such curve, though single readings can be large; an effect the other way counts as inactive or inconclusive.

Results for COc1cc(OC)cc(C(=O)Nc2cccc(NC(=O)c3cc(OC)cc(OC)c3)n2)c1 ?
CtBP-E1A blk: 4; Six1-Eya2 inh: -6

What do the screens show for `Cc1sc2nc(CSc3ncn[nH]3)[nH]c(=O)c2c1C`?
Gal4-VP16 FLuc: 1%; CtBP-E1A blk: 0; Six1-Eya2 inh: -9; RORg inh: 0%; p53 reactivator: 0%

Results for COc1ccc(Cc2[nH]n3c(=O)cc(C)nc3c2-c2ccccc2)cc1 ?
Gal4-VP16 FLuc: inconclusive; CtBP-E1A blk: 4; Six1-Eya2 inh: 9; RORg inh: 11µM*; p53 reactivator: -3%

How did CCn1c(COc2ccccc2)nnc1SCC(=O)CC(=O)Nc1ccccc1OC do in these assays?
Gal4-VP16 FLuc: 22µM*; CtBP-E1A blk: -10; Six1-Eya2 inh: -2; RORg inh: inconclusive; p53 reactivator: -2%

How did Cn1cc([N+](=O)[O-])c(C(=O)Nc2ccc(-c3nc4ccccc4[nH]3)cc2)n1 do in these assays?
Gal4-VP16 FLuc: -2%; CtBP-E1A blk: -9; Six1-Eya2 inh: -4; RORg inh: 31%[10 µM]; p53 reactivator: inconclusive

What do the screens show for `Cc1ccc(/C=N/NC(=O)C(C)Oc2cccc3ccccc23)o1` (configuration not stated)?
Gal4-VP16 FLuc: inconclusive; CtBP-E1A blk: -4; Six1-Eya2 inh: 1; RORg inh: 16µM*; p53 reactivator: -11%

Results for COC(=O)c1ccc(-c2nc(O)c(C)s2)cc1 ?
Gal4-VP16 FLuc: -3%[10 µM]; CtBP-E1A blk: -11; Six1-Eya2 inh: -8; RORg inh: -1%; p53 reactivator: 11%

What do the screens show for `CCn1c(-c2nn(C)cc2Cl)n[nH]c1=S`?
Gal4-VP16 FLuc: inconclusive; CtBP-E1A blk: 4; Six1-Eya2 inh: 3; RORg inh: 11µM*; p53 reactivator: 3%

How did O=C(NN1C(=O)C2C3c4ccccc4C(c4ccccc43)C2C1=O)C1CC1 (configuration not stated) do in these assays?
Gal4-VP16 FLuc: -4%; CtBP-E1A blk: 3; Six1-Eya2 inh: 9; RORg inh: -5%; p53 reactivator: -2%

Results for NC(c1csc(Nc2cnccn2)n1)C1CCCCC1 (configuration not stated) ?
CtBP-E1A blk: -70*; Six1-Eya2 inh: -26

How did CC1=NN(c2nc(-c3ccc(F)cc3)cs2)C(=O)C1 do in these assays?
Gal4-VP16 FLuc: -8%; CtBP-E1A blk: -2; Six1-Eya2 inh: -12; RORg inh: 13µM*; p53 reactivator: 12%

How did COC(=O)[C@@H]1CC[C@H](C)[C@@H](c2ccc(C)cc2)N1C(=O)c1ccc(/C=N\OC[C@@H]2O[C@H](c3ccccc3)C=C[C@@H]2Oc2ccc(OC)cc2)cc1 do in these assays?
Gal4-VP16 FLuc: -1%[10 µM]; RORg inh: 19%[10 µM]

Results for CC(/C=C1\SC(=S)N(CCC(=O)Nc2ccc(O)cc2)C1=O)=C\c1ccccc1 ?
Gal4-VP16 FLuc: 14µM*; CtBP-E1A blk: -6; Six1-Eya2 inh: -7; RORg inh: 14µM*; p53 reactivator: 0%

What do the screens show for `CCOc1ccc(NC(=S)NCCCc2ccccc2)cc1`?
Gal4-VP16 FLuc: inconclusive; CtBP-E1A blk: 0; Six1-Eya2 inh: -16; RORg inh: 5µM*; p53 reactivator: -6%

How did Cc1cc(=O)oc2cc(OCC(=O)N/N=C/c3ccccc3O)ccc12 do in these assays?
Gal4-VP16 FLuc: -19%; CtBP-E1A blk: -3; Six1-Eya2 inh: -5; RORg inh: 2.2µM*; p53 reactivator: 3%

What do the screens show for `COC(=O)C(C)Sc1ccc2nnc(-c3ccc(F)cc3)n2n1` (configuration not stated)?
Gal4-VP16 FLuc: 6%; CtBP-E1A blk: 0; Six1-Eya2 inh: 1; RORg inh: -39%; p53 reactivator: 0%

Results for CCn1c(O)c(N=Nc2ccc3ccccc3n2)c2ccccc21 ?
Gal4-VP16 FLuc: 3%; CtBP-E1A blk: 4; Six1-Eya2 inh: 6; RORg inh: inconclusive; p53 reactivator: 21%

How did O=C(N=Nc1c(O)n(Cc2ccccc2)c2ccccc12)c1ccc(O)cc1 do in these assays?
Gal4-VP16 FLuc: -26%; CtBP-E1A blk: -19; Six1-Eya2 inh: inconclusive; RORg inh: inconclusive; p53 reactivator: inconclusive

Results for COc1ccc(C(=O)Nc2ccc(NC(=O)C3CC3)nc2)cc1 ?
Gal4-VP16 FLuc: 1%; CtBP-E1A blk: 0; Six1-Eya2 inh: -2; RORg inh: -2%; p53 reactivator: -1%

How did COc1cc(/C=N/NC(=S)Nc2cccc(S(=O)(=O)N(C)C)c2)ccc1O do in these assays?
Gal4-VP16 FLuc: 3.5µM*; CtBP-E1A blk: -2; Six1-Eya2 inh: inconclusive; RORg inh: 3.5µM*; p53 reactivator: 1%

How did CCOC(=O)C(C(=O)OCC)C(Nc1ccc(Br)cc1)c1ccccc1 (configuration not stated) do in these assays?
Gal4-VP16 FLuc: inconclusive; CtBP-E1A blk: 31; Six1-Eya2 inh: 20; RORg inh: 11µM*; p53 reactivator: -12%

How did CCNC(=S)N/N=C/c1ccccc1[N+](=O)[O-] do in these assays?
Gal4-VP16 FLuc: inconclusive; CtBP-E1A blk: 0; Six1-Eya2 inh: -6; RORg inh: 4.5µM*; p53 reactivator: 4%

What do the screens show for `Cc1ccc(C)c(/C=N/n2cc(-c3ccccc3)[nH]c2=S)c1`?
Gal4-VP16 FLuc: inconclusive; CtBP-E1A blk: -18; Six1-Eya2 inh: -17; RORg inh: 0.28µM*; p53 reactivator: inconclusive

How did Cc1ccc(/C=C2/SC(=S)N(c3ccc(S(=O)(=O)Nc4nccs4)cc3)C2=O)cc1 do in these assays?
Gal4-VP16 FLuc: 0.79µM*; CtBP-E1A blk: -23; Six1-Eya2 inh: -24; RORg inh: 5.6µM*; p53 reactivator: 9%

How did Cc1nn(Cc2ccccc2Cl)c2sc(C(=O)Nc3nccs3)cc12 do in these assays?
Gal4-VP16 FLuc: inconclusive; CtBP-E1A blk: 7; Six1-Eya2 inh: 2; RORg inh: 10µM*; p53 reactivator: 3%

What do the screens show for `N#Cc1c2n(c3c(=S)nc[nH]c13)CCCCC2`?
Gal4-VP16 FLuc: 18µM*; CtBP-E1A blk: 1; Six1-Eya2 inh: -6; RORg inh: 3.5µM*; p53 reactivator: -11%

Results for O=C1c2cccc3c([N+](=O)[O-])ccc(c23)C(=O)N1CCc1ccccn1 ?
Gal4-VP16 FLuc: -1%; CtBP-E1A blk: 6; Six1-Eya2 inh: 4; RORg inh: -9%; p53 reactivator: 2%

How did S=c1[nH]nc(CSCCOc2ccc(Cl)cc2Cl)o1 do in these assays?
Gal4-VP16 FLuc: 3.2µM*; CtBP-E1A blk: -8; Six1-Eya2 inh: -2; RORg inh: 4µM*; p53 reactivator: 0%

Results for O=C(CSCc1ccc(Cl)cc1)c1ccco1 ?
Gal4-VP16 FLuc: 17%; RORg inh: 30%; p53 reactivator: 10%

How did CC(C)C[C@H](NC(=O)c1[nH]cnc1C(=O)N[C@H](C)c1ccccc1)C(=O)OCc1ccccc1 do in these assays?
Gal4-VP16 FLuc: 5µM*; Six1-Eya2 inh: -8; RORg inh: 6.3µM*; p53 reactivator: 2%

What do the screens show for `CC(C)Nc1nc(NC(N)=S)nc(NC(C)(C)C)n1`?
Gal4-VP16 FLuc: inconclusive; CtBP-E1A blk: -4; Six1-Eya2 inh: -8; RORg inh: 11µM*; p53 reactivator: -3%

Screening data deposited in PubChem by National Center for Advancing Translational Sciences (NCATS).
